Results on ten compounds are retold here after PubChem BioAssay.

Active and inactive are the calls of the source. Unless noted, how the calls were made is not given here.

Assay [1] can be described thus: resazurin metabolic signal in HepG2 cells – cell-based, resazurin fluorescence, 24 h, PK04 Diversity Set, profiling panel (AID 1172). Further: test concentration not given here. To be noted: HepG2 viability, higher = more signal. On the technique in general: The colour change of resazurin is a common sign of viable cells or microbes.
A short description of assay [2]: budding yeast growth changes without added modifier – OD600, strain BY4716, 24 h, basal condition, primary screen (AID 1173). To be noted: S. cerevisiae BY4716 growth, OD600, 24 h; higher = more signal, called active from +8 up or from −8 down.
Assay [3] can be described thus: viability profiling in MM1S myeloma cells – cell-based, resazurin fluorescence, basal, 24 h, PK04 Diversity Set, profiling panel (AID 1174).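 Further: MM1S multiple myeloma cell line; test concentration not given here.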 To be noted: higher = more signal, called active from +8 up or from −8 down.
The target of assay [4] is Dihydroorotate dehydrogenase (quinone), mitochondrial (Plasmodium falciparum (isolate 3D7)) (UniProt Q08210). The assay can be described thus: inhibition of P. falciparum DHODH – biochemical, C-terminal His tag, absorbance 600 nm, primary screen (AID 1175).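 Further: recombinant parasite enzyme with a five histidine tag at its C terminus; test concentration not given here.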 To be noted: PfDHODH enzyme, DCIP absorbance 600 nm; higher = more signal, called active from +8 up or from −8 down.

Assay [5] can be described thus: inhibition of PAO1 biofilm formation – strain PAO1, LB-PBS medium, absorbance 600 nm, primary screen (AID 1176). Further: test concentration not given here. To be noted: P. aeruginosa PAO1 growth/biofilm, A600, 12 h; higher = more signal.
A short description of assay [6]: growth modulation of vineyard yeast isolate – strain RM11-1a, OD600, basal, 24 h, primary screen (AID 1177).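 Further: cultures grown under basal conditions with no added stressor; test concentration not given here.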 The settings on record: S. cerevisiae RM11-1a growth, OD600, 24 h; higher = more signal, called active from +8 up or from −8 down.
Assay [7] in a line: growth of efflux-deficient E. coli DRC39 – strain DRC39, OD650, 24 h, E. coli filamentation inducers, primary screen (AID 1178).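 Further: growth measured as culture turbidity by optical density at 650 nm; test concentration not given here.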 The settings on record: E. coli DRC39 acrAB, higher = more signal, called active from +8 up or from −8 down.
Assay [8] in a line: growth of efflux-deficient E. coli DRC39 – strain DRC39, OD650, 48 h, E. coli filamentation inducers, primary screen (AID 1179).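 Further: screen aims at cell division blockers that make cells filament.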 To be noted: E. coli DRC39 delta-acrAB growth, higher = more signal, called active from +8 up or from −8 down.
A short description of assay [9]: viability profiling in RPMI8226 myeloma cells – cell-based, resazurin fluorescence, basal, 24 h, PK04 Diversity Set, profiling panel (AID 1180).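 Further: RPMI8826 multiple myeloma cell line at 5000 cells per well; test concentration not given here.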 To be noted: higher = more signal.
In assay [10] the target is E3 ubiquitin-protein ligase XIAP (Homo sapiens) (UniProt P98170). The assay can be described thus: small molecules binding XIAP protein – biophysical, small-molecule microarray, fluorescence 635 nm, primary screen (AID 1181).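 Further: score merges 667 nm emission and signal to noise over triplicate slides.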 To be noted: higher = more signal.
Sequence of E3 ubiquitin-protein ligase XIAP (Homo sapiens) (P98170 whole entry, looked up): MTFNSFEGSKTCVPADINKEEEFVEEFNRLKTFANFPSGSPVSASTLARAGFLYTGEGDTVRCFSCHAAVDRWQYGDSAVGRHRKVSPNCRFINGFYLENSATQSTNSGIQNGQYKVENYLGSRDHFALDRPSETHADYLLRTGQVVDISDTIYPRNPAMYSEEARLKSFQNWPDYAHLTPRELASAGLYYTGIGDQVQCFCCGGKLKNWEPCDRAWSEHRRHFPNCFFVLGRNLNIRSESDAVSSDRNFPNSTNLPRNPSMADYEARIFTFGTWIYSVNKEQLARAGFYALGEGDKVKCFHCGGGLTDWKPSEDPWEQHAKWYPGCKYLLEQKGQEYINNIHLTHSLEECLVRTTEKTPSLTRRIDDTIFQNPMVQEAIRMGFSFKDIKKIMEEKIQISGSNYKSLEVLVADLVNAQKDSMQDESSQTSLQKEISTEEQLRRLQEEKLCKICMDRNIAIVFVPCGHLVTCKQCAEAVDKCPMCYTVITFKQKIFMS

Sequence of Dihydroorotate dehydrogenase (quinone), mitochondrial (Plasmodium falciparum (isolate 3D7)) (Q08210 whole entry, looked up): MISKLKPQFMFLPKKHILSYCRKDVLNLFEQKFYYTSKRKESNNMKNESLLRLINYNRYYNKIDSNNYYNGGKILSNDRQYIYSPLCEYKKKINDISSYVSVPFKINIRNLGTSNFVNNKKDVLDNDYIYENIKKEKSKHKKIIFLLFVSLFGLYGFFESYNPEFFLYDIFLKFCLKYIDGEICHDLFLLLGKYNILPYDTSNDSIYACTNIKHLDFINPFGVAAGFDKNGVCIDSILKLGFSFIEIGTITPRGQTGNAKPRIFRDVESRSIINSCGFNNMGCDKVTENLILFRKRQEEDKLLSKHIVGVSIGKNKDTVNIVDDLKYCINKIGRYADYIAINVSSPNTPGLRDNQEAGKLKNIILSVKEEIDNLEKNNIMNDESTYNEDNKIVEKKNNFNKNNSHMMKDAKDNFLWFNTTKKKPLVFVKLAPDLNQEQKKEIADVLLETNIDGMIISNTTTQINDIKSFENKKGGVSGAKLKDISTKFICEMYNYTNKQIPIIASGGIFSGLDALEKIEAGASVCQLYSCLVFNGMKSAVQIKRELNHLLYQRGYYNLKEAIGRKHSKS

`COc1ccc(CCN2C(=O)[C@@]3(c4ccc([N+](=O)[O-])cc4)CC(=O)N(C4CCCCC4)[C@@H]3c3ccc(CO)cc32)cc1`: the z-score in assay [1] was -0.356; in [2] it was 1.37 (inactive); in [3] it was -0.672 (inactive); in [5] it was 0.944 (inactive); in assay [6] it was -0.582 (inactive); in assay [7] it was -0.0051 (inactive). The values for the z-score in [8] and in [9] were -0.0209 (inactive) and -0.749, respectively. The composite z-score was -25.9 (active) in [4] and -0.167 in [10].

With `COC(=O)[C@@]1(Cc2ccc(OC)cc2)[C@H]2c3cc(C(=O)N4CCCC4)n(Cc4ccc(OC)c(OC)c4)c3C[C@H]2CN1C(=O)c1ccccc1`, the z-score was 0.277 in [1]; 1.66 (inactive) in [2]; -0.994 (inactive) in [3]; 0.259 (inactive) in [5]; 0.744 (inactive) in [6]; -0.333 (inactive) in assay [7]. Further, the z-score was -0.888 (inactive) in [8] and -0.636 in [9]. In addition, the composite z-score was -0.245 (inactive) in [4] and -0.0541 in assay [10].

In the case of `Cc1ccc(S[C@]2(C(=O)NC3CC3)CC(=O)N(C3Cc4ccccc4C3)[C@@H]2c2ccc(CO)cc2)cc1`, the z-score in [1] is -0.122; in assay [2], -0.612 (inactive); in [3] it was 0.0142 (inactive); in assay [5], 0.472 (inactive); in assay [6] it was -1.52 (inactive); in assay [7], 0.851 (inactive). Also, the z-score was 1.26 (inactive) in assay [8] and 0.0919 in [9]. The results for the composite z-score in assay [4] and in assay [10] were -1.85 (inactive) and -0.162, respectively.

As for `CN(C)CCCC[C@@H]1NC(=O)[C@H]2C[C@@H](C(=O)NCCCCCNC(=O)CS)[C@@H](c3cccc(OCCO)c3)N2C1=O`, the z-score was 0.373 in assay [1]; -0.646 (inactive) in assay [2]; -0.212 (inactive) in assay [3]; 0.643 (inactive) in assay [5]; -0.569 (inactive) in assay [6]; -0.197 (inactive) in [7]. The z-score in assay [8] was -0.32 (inactive); in assay [9], -0.421. Further, the composite z-score was -0.286 (inactive) in assay [4] and -0.244 in assay [10].

`CCCCCN1CC=CC23O[C@@H]4/C=C\CCCOC(=O)C4[C@H]2C(=O)N(C(CO)C(C)C)[C@@H]3C1=O` (stereo not given in full): the z-score was 1.05 in assay [1]; 0.367 (inactive) in assay [2]; 0.641 (inactive) in [3]; -0.124 (inactive) in assay [5]; 0.226 (inactive) in assay [6]; 0.299 (inactive) in assay [7]. Moreover, the z-score in assay [8] is 0.0539 (inactive); in assay [9], 0.574. For the same compound, the composite z-score in [4] is -2.08 (inactive); in assay [10], 0.177.

Regarding `C=CC[C@@]1(C(=O)NCc2ccccc2)N=C(c2ccc(OCCCO)cc2)O[C@@H]1c1ccccc1N=[N+]=[N-]`, the z-score is -0.453 in assay [1]; 0.669 (inactive) in assay [2]; -2.2 (inactive) in assay [3]; 1.16 (inactive) in [5]; 2.07 (inactive) in assay [6]; 0.335 (inactive) in [7]. For the same compound, the z-score in [8] is -0.899 (inactive); in assay [9], -0.829. For the same compound, the values for the composite z-score in assay [4] and in assay [10] were 1.92 (inactive) and 0.0736, respectively.

In the case of `CN1C(=O)C2C=CC(C(O)c3cccs3)N(Nc3ccccc3)C2C1=O` (stereo not given), the z-score in assay [1] is -0.698; in assay [2], 0.702 (inactive); in assay [3], -0.861 (inactive); in [5], 0.847 (inactive); in assay [6] it was -0.0337 (inactive); in [7], -0.947 (inactive). Further, the figures for the z-score in assay [8] and in [9] were -0.724 (inactive) and -1.15, respectively. For the same compound, the figures for the composite z-score in assay [4] and in assay [10] were -0.607 (inactive) and 0.311, respectively.

As for `O=C1[C@H]2C=C(Br)[C@H](C[C@@H]2OCCCCO)[C@@]12CO2`, the z-score in [1] was -0.312; in [2], -0.172 (inactive); in assay [3] it was -0.718 (inactive); in [5], 0.13 (inactive); in assay [6] it was 0.614 (inactive); in [7], -0.649 (inactive). Moreover, the values for the z-score in assay [8] and in assay [9] were -0.808 (inactive) and -0.133, respectively. Moreover, the composite z-score in assay [4] is 0.228 (inactive); in assay [10], -0.0749.

Regarding `C=C(CCCC)/C(=C/C[C@@H](OC(C)=O)c1ccccc1OCCO)c1cnc2ccccc2c1`, the z-score in [1] was -1.25; in assay [2], -1.66 (inactive); in [3], -0.614 (inactive); in assay [5], 0.191 (inactive); in assay [6], 0.862 (inactive); in assay [7], -0.765 (inactive). The z-score in assay [8] is -0.587 (inactive); in assay [9], -0.52. The composite z-score in assay [4] is -7.22 (inactive); in assay [10] it was -0.198.

Regarding `CCCCC=C[C@@H](NC(=O)Oc1cccc(C(F)(F)F)c1)c1ccccc1`, the z-score in [1] was -1.68; in assay [2], 1.74 (inactive); in assay [3], -2.06 (inactive); in [5], 2.62 (inactive); in assay [6] it was 1.37 (inactive); in [7], -0.844 (inactive). The figures for the z-score in [8] and in assay [9] were -0.665 (inactive) and -2.1, respectively. For the same compound, the figures for the composite z-score in assay [4] and in assay [10] were -3.25 (inactive) and 0.0748, respectively.
